KB-V1 cytotox: qHTS assay for MDR1-selective chemotherapeutics: Primary screen using the drug-selected MDR subline cells KB-V1; KB-V1 MDR cells viability, CellTiter-Glo, 72 h; Potency, µM (top dose mostly 46.1 µM), most hits filed as cytotoxic; 400,000 compounds, 3.4% hits; AID 1347076, 2019; also: potency is read from the fitted curve at half-maximal effect; % is scaled to controls: 0 for no effect and ±100 for the full control effect; nearly all actives have a fitted effect of over 60% in size
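KB-V1, DMEM (no phenol red) + 10% FBS; cpd pin-transferred, titration series; 72 h, 37 degrees C; CellTiter-Glo, luminescence. Data normalized, curve-fit.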
DRD3 antagonist: qHTS of D3 Dopamine Receptor Antagonist: qHTS; 360,000 compounds, 2.5% hits; D3R cells, DiscoveRx beta-arrestin luminescence, antagonist mode; stronger effect = lower value; max response, negative = inhibition, %; in the data active = max response below about -50%; inconclusive = no clear call, values can overlap the other calls; also: % is scaled to controls: 0 for no effect and ±100 for the full control effect
Target sequence (P35462 whole entry, looked up): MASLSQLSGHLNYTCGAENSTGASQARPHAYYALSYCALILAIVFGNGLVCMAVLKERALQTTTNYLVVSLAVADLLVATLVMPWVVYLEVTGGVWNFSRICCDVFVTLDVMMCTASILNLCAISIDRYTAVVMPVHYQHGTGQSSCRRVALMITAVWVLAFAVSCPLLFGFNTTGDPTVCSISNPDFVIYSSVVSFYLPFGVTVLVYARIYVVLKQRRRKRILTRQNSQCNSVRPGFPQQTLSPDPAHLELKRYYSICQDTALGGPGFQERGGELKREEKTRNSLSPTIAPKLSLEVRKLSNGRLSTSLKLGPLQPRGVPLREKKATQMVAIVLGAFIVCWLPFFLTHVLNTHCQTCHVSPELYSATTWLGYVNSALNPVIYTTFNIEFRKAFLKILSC
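Cells plated overnight at 1500 cells/well, then exposed to library compounds with dopamine controls for 90 minutes at 37 degrees C. DiscoveRx reagent added for 30–60 minutes at room temperature; luminescence read, quantitative HTS format.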
SW480 rereplic: A quantitative high throughput screen for small molecules that induce DNA re-replication in SW480 colon adenocarcinoma cells | Potency, µM (titrated, usually from 46.1 µM), inactives show at the top dose re-replication activation, most hits filed as activators | AID 624297, 2012 | 340,000 compounds, 1.8% hits | SW480 DNA re-replication, Hoechst DNA content imaging, 48 h; also: potency is read from the fitted curve at half-maximal effect; % of control where 0% means no effect; nearly all actives have a fitted effect of over 55% in size
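Treated cells incubate 48 hr (37 C, 5% CO2), are stained 40 min with Hoechst, and nuclear fluorescence is enumerated; a rise in nuclei with high DNA signal marks re-replication.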
MCF10A rerep: A quantitative high throughput screen for small molecules that induce DNA re-replication in MCF 10a normal breast cells. MCF 10A DNA re-replication, Hoechst nuclear intensity, 48 h. Potency, µM (top dose mostly 46.1 µM), without a hit: at the highest dose activity, positive = re-replication, hits mostly activators. 350,000 compounds, 2.9% hits. AID 624296, 2012; also: potency is read from the fitted curve at half-maximal effect; % of control where 0% means no effect; nearly all actives have a fitted effect of over 50% in size
KB-3-1 tox: qHTS assay for MDR1-selective chemotherapeutics: Primary screen using the parental adenocarcinoma cell KB-3-1 | 400,000 compounds, 1.4% hits | KB-3-1 viability, CellTiter-Glo ATP luminescence, 72 h | Potency, µM (series often up to 46.1 µM), most hits filed as cytotoxic | AID 1347075, 2019; also: potency is read from the fitted curve at half-maximal effect; % is scaled to controls: 0 for no effect and ±100 for the full control effect; nearly all actives have a fitted effect of over 60% in size
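Cytotoxicity measured as CellTiter-Glo luminescence after 72 h at 37 C. Compound titrations were pinned onto drug-naive KB-3-1 parental adenocarcinoma cells grown in DMEM with 10% FBS, and normalized data fitted to concentration-response curves.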
DRD3 agonist: qHTS of D3 Dopamine Receptor Agonist: qHTS | 410,000 compounds, 0.58% hits | D3R DiscoveRx beta-arrestin cells, luminescence, 90 min | max activation, % | D(3) dopamine receptor (Homo sapiens), P35462 | AID 652048, 2013; in the data active = max activation above about 30%; also: 0% is about no effect
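Agonist-mode cell screen: cells plated at 1500/well and incubated overnight at 37 °C, then exposed to library compounds for 90 min at 37 °C. Detection reagent was added for 30–60 min at room temperature, and luminescence was read.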
The depositor's hits bear a star; i = inactive; u = inconclusive; x = not tested or not shown; [ ] = another dose, or the depositor's remark. Compounds with a hit are over-represented: about 8.9% of the library has one in this group of screens. Unless noted, calls follow the shape of the dose curve; as a rule, active = well fitted curve in the direction sought with a large enough effect; inconclusive = small, poorly fitted or top-dose-only effect, or another doubt; inactive = no such curve, though single readings can be large; an effect the other way counts as inactive or inconclusive.

SMILES	KB-V1 cytotox	DRD3 antagonist	SW480 rereplic	MCF10A rerep	KB-3-1 tox	DRD3 agonist
COc1cccc(C(=O)N/N=C/c2ccc(OC)c(COc3ccccc3C(N)=O)c2)c1	i	-15	16µM*	u	i	-9
Cc1sc2ncn(CC(=O)Nc3cccc(C(F)(F)F)c3)c(=O)c2c1S(=O)(=O)N1CCN(C)CC1	i	x	x	x	i	-4
O=C(CCS(=O)(=O)c1ccc(Br)s1)Nc1c(F)cccc1F	i	x	x	x	i	-3
N#CC1=C(N)Oc2cc(Nc3ccccc3)ccc2C1c1ccncc1 (centres undefined)	i	-4	16µM*	u	u	4
Cc1ccnc2ccc(Br)cc12	i	x	x	x	i	x
Cc1ccc2nc3c(cc(C(=O)NCC4CCCO4)c(=N)n3C3CCCC3)c(=O)n2c1 (centres undefined)	u	-4	10%	u	i	0
CCOC(=O)C1=C(C)N=c2s/c(=C\c3ccc(O)c([N+](=O)[O-])c3)c(=O)n2C1c1ccccc1OC (centres undefined)	u	-17	17%	u	u	-10
Clc1ccccc1OCCSc1nnc(-c2cccs2)o1	i	x	x	x	i	-13
N#Cc1c(NC(=O)c2ccc([N+](=O)[O-])o2)sc2c1CCC2	18µM*	-63*	10µM*	21µM*	5.2µM*	-33
COc1ccc(-c2nc3ccc(C)cn3c2NCc2ccccc2)cc1SC1CCCCC1	i	-4	3%[9.22 µM]	18µM*	i	-12
Cc1ccccc1NC(=O)c1nc(S(C)(=O)=O)ncc1Cl	i	-81*	u	u	i	-13
CCN1C(=O)[C@H]2[C@H]3CN=C(SCc4ccc(C)cc4)N3[C@@](Cc3ccccc3)(C(=O)OC)[C@H]2C1=O	i	-57*	u	28%	i	-55
Cc1cc(Nc2nc3ccccc3nc2Cl)n(-c2ccccc2C)n1	i	-11	4%	u	i	-4
Cc1c(C(=O)NCc2cccc(Cl)c2)sc(=O)n1Cc1ccc(F)cc1	u	-10	x	x	i	3
Cc1ccc2cc(CN(CC(C)C)C(=O)C3CCCO3)c(=O)[nH]c2c1 (centres undefined)	u	24	-4%	1%	i	1
CCCOP(=O)(OCCC)c1c([N+](=O)[O-])cc(C(F)(F)F)cc1[N+](=O)[O-]	u	u	18µM*	u	u	-12
COc1ccccc1C(=O)Nc1ccnn1C1CCN(Cc2cc(C)c(C)cc2C)CC1	x	0	u	u	x	-52
Cc1cnc(C)c(Nc2nc(C(N)Cc3ccc(Cl)cc3)cs2)n1 (centres undefined)	21µM*	11	x	x	u	2
O=C(C[n+]1ccccc1Br)c1ccc(F)cc1	i	x	x	x	i	x
CCOc1ccc(CNC(=O)Cn2nc(C)n3cccc3c2=O)cc1	i	x	x	x	i	-22
O=C(CSc1ncc2c(n1)-c1cc(Cl)ccc1N(Cc1ccccc1)S2(=O)=O)Nc1ccc(F)cc1F	13µM*	x	x	x	i	2
Cc1c(C)c2cc(Cl)c(OCC(=O)NCCCn3ccnc3)cc2oc1=O	i	-8	-4%	-30%	i	-1
O=C(CCSCc1ccc(Cl)cc1)N1CCN(c2ccccc2F)CC1	x	x	x	x	x	-11
Cc1nc(Nc2ccccc2Br)c2nnn(Cc3ccccc3)c2n1	i	16	-1%	25%	i	-3
COc1ccc(N2C(=O)C(Cl)=C(Oc3cccc(OC)c3)C2=O)cc1	i	-58*	15%	3%	i	-18
CCOC1=C2[C@H](c3ccccc3)N(S(=O)(=O)c3ccc(C)cc3)C(C(C)(C)C)[C@H]2n2c(=O)n(-c3ccccc3)c(=O)n2C1 (some centres undefined)	i	0	x	x	i	6

Screening results: PubChem, National Center for Advancing Translational Sciences (NCATS)
